# APP 5UTR inh = inhibitors of APP translation via 5'UTR reporter, primary screen, APP 5'UTR luciferase, SH-SY5Y cells | inhibition, % at 2 µM | hit rate 0.82% among 190,000 | SH-SY5Y APP 5'UTR-luciferase reporter, luminescence;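 active means inhibition above a set limit, derived from the sample mean plus 3 SD, cut at about 45% in these data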
# aSyn 5UTR inh = MLPCN primary screen, SNCA 5' untranslated region; AID 1813, 2009; inhibition, % (tested at 7.5 µM); hit rate 0.82% among 300,000; alpha-synuclein 5'UTR reporter, inhibitor activity; in the data active means inhibition above about 60%;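 further: H4 neuroglioblastoma cells stably carrying SNCA 5'UTR luciferase fusion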
# BaF3 tox = parental Ba/F3 cell viability inhibition, counter-screen for JAK2V617F inhibitor project, murine pro-B, CellTiter-Glo luminescence | CellTiter-Glo ATP luminescence | inhibition, % at 5.6 µM | hit rate 1.1% among 220,000;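 active means inhibition above a per-campaign cutoff, the mean inhibition of all tested compounds plus 3 SD, cut at about 27% in these data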
# Ba/F3 V617F tox = reduced viability of JAK2V617F-dependent Ba/F3 cells, primary screen, JAK2V617F inhibitor project, cell-based, Ba/F3 EpoR-JAK2V617F, luminescence | inhibition, % at 5.6 µM | AID 1446, 2008 | hit rate 1.1% among 220,000 | ATP luminescence;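 active means inhibition above the campaign mean plus 3 SD over all tested compounds, cut at about 24% in these data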;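 further: cytokine-independent growth of Ba/F3 cells driven by EpoR plus mutant JAK2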
# KLF5 inhibitor = KLF5 expression inhibitors, primary screen, DLD-1 cells, luminescence. DLD-1 KLF5 promoter-luciferase reporter. inhibition, % at 5 µM. hit rate 0.23% among 290,000. AID 1700, 2009;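 active means inhibition above a per-plate limit of that plate's mean compound inhibition plus 3 SD, cut at about 60% in these data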;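 further: higher means less KLF5 promoter-driven luciferase light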
# IEC-6 tox-1 = cytotoxicity in IEC-6 intestinal epithelial cells, primary screen, cytotoxicity control for KLF5 inhibitor project, cell-based, luminescence. IEC-6 cytotoxicity, luminescence viability. inhibition, % at 5 µM. hit rate 0.78% among 290,000. AID 1825, 2009; in the data active means inhibition above about 22%
# KLF5 confirm = KLF5 expression inhibitors, confirmation, DLD-1 cells, luminescence; inhibition, % at 4 µM; hit rate 79% among 610; AID 1834, 2009; shares compounds with KLF5 inhibitor; DLD-1 KLF5 promoter firefly luciferase reporter;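 active means inhibition above a set limit taken from the earlier primary screen, cut at about 63% in these data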
# IEC-6 tox-2 = cytotoxicity in rat IEC-6 cells, cytotoxicity control for KLF5 inhibitor project, cell-based, luminescence, triplicate; IEC-6 rat intestinal cells, viability luminescence; hit rate 56% among 610; inhibition, % at 4 µM; shares compounds with KLF5 inhibitor; AID 1905, 2009; in the data active means inhibition above about 23%;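 further: cells exposed to compounds for 48 hours before viability read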
# Numbers stand for hits; . = inactive; / = not tested or not shown. Only some compounds are listed: those with a hit (about 2.2% of all), similar ones and a draw of the others.
SMILES,APP 5UTR inh,aSyn 5UTR inh,BaF3 tox,Ba/F3 V617F tox,KLF5 inhibitor,IEC-6 tox-1,KLF5 confirm,IEC-6 tox-2
O=C(NC1=C(Nc2ccc(Cl)cc2)C(=O)c2ccccc2C1=O)c1ccccc1,.,.,.,.,.,.,/,/
O=C(/C=C/c1ccccc1)Nc1cccc(C(=O)O)c1,64,95,.,.,102,.,101,.
O=C1c2cccc3cc([N+](=O)[O-])cc(c23)C(=O)N1CCN1CCCC1,/,98,104,99,.,100,.,98
CCCn1nnnc1NCc1ccccc1Cl,/,.,/,/,.,.,/,/
Cc1ccc(NC(=S)N(CCCN2CCOCC2)Cc2ccco2)cc1,.,.,.,.,.,.,/,/
COc1ccc(CN(C)C(=O)c2ccncc2)c(OC)c1,/,.,/,/,.,.,/,/
Cc1c(C(=O)N/N=C/c2cccs2)nnn1-c1nonc1N,/,.,/,/,.,.,/,/
O=C(/C=C/c1ccc(O)cc1)c1ccc(NC2=C(N3CCCCC3)C(=O)c3ccccc3C2=O)cc1,.,.,.,.,.,.,/,/
Oc1c(C(c2cccs2)N2CCN(c3ccccc3)CC2)ccc2cccnc12 (stereo unspecified),59,/,83,98,69,.,.,.
CN=c1scc(-c2ccccc2F)n1/N=C/c1ccc[nH]1,55,83,.,.,94,.,106,.
CCc1ccn2cc(-c3ccc4c(c3)OCO4)nc2c1,/,107,.,.,66,.,62,.
O=C1CCCCC1Sc1nnc(-c2ccc3c(c2)OCO3)o1 (stereo unspecified),.,.,.,.,66,.,.,.
COc1ccc(C(=O)Nc2nc3ccccc3[nH]2)cc1,/,71,/,/,65,.,.,.
CC(=O)N1N=C(c2ccc(C)c([N+](=O)[O-])c2)OC1(C)C,/,.,.,.,.,.,/,/
CCOC(=O)COc1cccc2c(=O)n(CC(=O)NCc3ccc(F)cc3)ccc12,/,75.2,68.5,72.2,62.5,.,80.4,22.6
Cc1ccc(CN2CCNC(=O)C2CC(=O)N(C)C2CCCCC2)cc1 (stereo unspecified),/,.,/,/,.,.,/,/
C/C(=N\NC(=O)c1ccccc1NC(=O)c1ccc(Cl)cc1)c1ccncc1,.,.,.,.,65,.,107,67
Cc1cccc(N(C)S(=O)(=O)c2c(C)[nH]c(C)c2C(=O)N2CCCC2)c1,/,.,/,/,.,.,/,/
COc1ccc(/C=C/C(=O)O)cc1O,/,.,/,/,/,/,/,/
COc1ccccc1N1CCN(c2nc(C)nc3c2oc2ccccc23)CC1,93,90,71,65,67,80,79,64
O=C(Cc1ccccc1)Nc1ccccc1C(=O)N1CCCCCC1,.,.,.,.,.,.,/,/
COc1ccccc1N1CCN(Cc2cc(Br)c(O)c3ncccc23)CC1,.,77,86,98,93,.,65,.
COc1cc(OC)c(OC)cc1/C=N/Nc1nc2ccccc2[nH]1,/,.,.,.,.,.,/,/
COc1cccc(C2=NOC(C(=O)NCc3ccc(F)cc3)C2)c1 (stereo unspecified),.,.,.,.,.,.,/,/
COc1cc(/C=N/NS(=O)(=O)c2ccc(C)cc2)ccc1OCc1ccc(C(=O)O)cc1,.,84,.,.,78,.,.,.
SMILES,APP 5UTR inh,aSyn 5UTR inh,BaF3 tox,Ba/F3 V617F tox,KLF5 inhibitor,IEC-6 tox-1,KLF5 confirm,IEC-6 tox-2
COc1ccc(CCn2c(-c3cc([N+](=O)[O-])cc([N+](=O)[O-])c3)nc3nc4ccccc4nc32)cc1OC,.,.,.,.,.,.,/,/
Cc1ccc(OCC(=O)Nc2ccc([N+](=O)[O-])cc2)cc1,.,.,.,.,.,.,/,/
O=C1CCCc2nc3c(cc21)C(O)Oc1ccccc1-3 (stereo unspecified),.,.,.,.,110,.,.,.
CCc1ccc(C(=O)Nc2nc3ccccc3[nH]2)cc1,/,88,/,/,84,.,72,.
O=C(CCl)Nc1cc(SCC(O)CO)cc([N+](=O)[O-])c1 (stereo unspecified),.,110,99,99,84,.,112,34
CC(C)(C)c1ccc(-c2noc(CCC(N)=O)n2)cc1,71.7,90.8,.,.,86.2,.,85.4,.
COc1ccc(/C(N)=N/OC(=O)CCCN2C(=O)c3ccccc3C2=O)cc1OC,.,.,.,.,.,.,/,/
Cc1cccc(N(CC(=O)NC2CCCC2)C(=O)CCC(=O)Nc2ccccn2)c1,/,.,/,/,.,.,/,/
CCCc1ccc(-c2ccc(/C=C/C(=O)O)cc2)nc1,46.3,114.5,.,.,78.9,.,82.8,.
COc1ccccc1NC(=O)CC(=O)CSc1nnc(-c2ccc(C)cc2)n1-c1ccccc1,.,.,.,.,.,.,/,/
CCOC(=O)C1CCN(C(=S)Nc2cccc(C)c2C)CC1,.,.,.,.,.,.,/,/
NS(=O)(=O)c1ccc(N/N=C/c2cn(-c3ccccc3)nc2-c2cccs2)c([N+](=O)[O-])c1,.,.,.,.,.,.,/,/
O=C(N/N=C/c1cc(Cl)c(O)c(Cl)c1)c1cc2c(ccc3ccccc32)o1,/,.,/,/,.,.,/,/
C=CCN(C(=O)c1csnn1)C(C(=O)NC1CCCC1)c1ccccc1F (stereo unspecified),/,.,/,/,.,.,/,/
CN(C(=O)COC(=O)/C=C/c1cccc([N+](=O)[O-])c1)C1CCS(=O)(=O)C1 (stereo unspecified),/,.,.,.,83,.,97,.
COc1cc(SC)ccc1C(=O)Nc1ccc(C)cc1,.,.,.,.,.,.,/,/
COc1ccccc1-c1nnc2n1N=C(c1ccc(O)c(O)c1)CS2,95,97,92,95,80,.,92,.
COc1ccc(Cl)cc1C(=O)Nc1nc2ccccc2[nH]1,/,89,/,/,80,.,70,.
O=C(CN1C(=O)c2ccccc2S1(=O)=O)c1ccc(Cl)cc1Cl,/,77.7,/,/,83.7,.,83.3,.
CC1CCN(c2ccc(-c3cccc(NC(=O)C(F)(F)F)c3)nn2)CC1,/,102.8,/,/,83.7,.,88.1,22.8
CC(=NC1CCCC1)c1c(C)[nH]n(-c2nc3ccccc3s2)c1=O,.,94.2,.,.,72.2,.,.,.
CCCCCCOc1ccc(C(=O)NCCCn2ccnc2)cc1,.,.,.,.,.,.,/,/
Cc1ccc(C(=O)Nc2cnc3ccccc3c2)cc1,.,103,.,.,97,.,105,.
NC(=O)c1ccc[n+](CC(=O)c2ccc(NC(=O)c3ccccc3)cc2)c1,/,.,/,/,.,.,/,/
Cc1cccc(OC(=O)Cn2c(C(F)(F)F)nc3ccccc32)c1,.,.,.,.,.,.,/,/

# Screens as filed in PubChem BioAssay.
